FAS-TE inh – FAS thioesterase domain inhibitors, primary screen, biochemical, fluorescence intensity, uHTS; actives 0.67% (n = 360,000); inhibition, % at 15 µM; recombinant FAS-TE, OMFH fluorogenic substrate, fluorescence endpoint;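 active means compounds whose normalised, plate-corrected inhibition of enzyme fluorescence in the single-dose primary screen is 50% or more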;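 further: 0% = DMSO with enzyme and 100% = substrate without enzyme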
PLCb3 inh – human PLC-beta3 inhibitors, primary screen, biochemical, fluorescence; Purified PLC-beta3, fluorogenic substrate; inhibition, % at 12.2 µM; actives 0.18% (n = 370,000); in the data active means inhibition above about 11%;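 further: 0% = median of compound wells on plate and 100% = full blocker control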
PLC-gamma1 inh – PLC-gamma1 enzyme inhibitors, primary screen, biochemical, fluorescence, purified enzyme; 1-phosphatidylinositol 4,5-bisphosphate phosphodiesterase gamma-1 (Homo sapiens), P19174; fluorogenic substrate; inhibition, % at 12.2 µM; actives 0.84% (n = 370,000); in the data active means inhibition above about 9.5%
H9c2 protect – cardioprotection against H2O2-induced cell death, primary screen, uHTS, H9c2 cells, ATPLite luminescence | H9c2 cardiomyocytes, H2O2 injury protection, 2 h | protection from H2O2 cell death, % at 20 µM | actives 0.63% (n = 360,000);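 active means compounds giving at least 50% protection of heart cells from peroxide-induced death in the single-dose screen, raw or plate-pattern-corrected value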;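 further: 0% = DMSO wells with peroxide and 100% = DMSO wells without peroxide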
FAS-TE inh conf – FAS thioesterase domain inhibitors, confirmation, biochemical, fluorescence intensity, single concentration | shares compounds with FAS-TE inh | recombinant FAS-TE, OMFH fluorogenic substrate | inhibition, % at 15 µM | actives 45% (n = 2,300) | AID 624325, 2012;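 active means compounds inhibiting the enzyme by at least 50% at 15 µM in any one of the replicates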;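 further: 0% = enzyme with DMSO only and 100% = wells lacking enzyme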
* = called active by the depositor. An excerpt weighted towards active compounds, which were near 2.2% of everything screened.

What do the screens show for `Cc1c(C(=O)NCC2COc3ccccc3O2)oc2ccc(S(=O)(=O)N3CC(C)CC(C)C3)cc12` (stereo unspecified)?
FAS-TE inh: 38; PLCb3 inh: 2; PLC-gamma1 inh: 2; H9c2 protect: 6

How did CCOc1ccc(NC(=O)CN(c2ccc([N+](=O)[O-])cc2)S(=O)(=O)c2ccccc2)cc1 do in these assays?
FAS-TE inh: 55*; PLCb3 inh: 5; PLC-gamma1 inh: 2; H9c2 protect: 0; FAS-TE inh conf: 37*

How did Cc1csc(NC(=O)CSc2nc3nc(C)cc(C)n3n2)n1 do in these assays?
FAS-TE inh: -6; PLCb3 inh: -12; PLC-gamma1 inh: 3; H9c2 protect: -6

Results for Cc1ccc2nc(N/C(N)=N/S(=O)(=O)c3ccc([N+](=O)[O-])cc3)nc(C)c2c1 ?
FAS-TE inh: 67*; PLCb3 inh: 1; PLC-gamma1 inh: 1; H9c2 protect: -8; FAS-TE inh conf: 55*

Results for Cc1ccc(S(=O)(=O)N2[C@@H](c3cccc(Cl)c3)C(C(=O)OC(C)(C)C)=CC[C@H]2c2cccc(Cl)c2)cc1 ?
FAS-TE inh: 28; PLCb3 inh: 1; PLC-gamma1 inh: 0; H9c2 protect: -4

Results for Nc1c(CNCc2nnn(Cc3ccccc3)c2N)nnn1Cc1ccccc1 ?
FAS-TE inh: -8; PLCb3 inh: 3; PLC-gamma1 inh: 3; H9c2 protect: -1

What do the screens show for `CCCCCCCCN1CCS(=O)(=O)N(Cc2ccc(C(F)(F)F)cc2)C(C(=O)OC)C1` (stereo unspecified)?
PLCb3 inh: 1; PLC-gamma1 inh: -3

What do the screens show for `O=C(CCC1CCCC1)Nc1ccc([N+](=O)[O-])cn1`?
FAS-TE inh: 12; PLCb3 inh: 4; PLC-gamma1 inh: 1; H9c2 protect: 1

Results for COc1ccc(CN(Cc2cc3cccc(C)c3n3nnnc23)C(=O)N2CCOCC2)cc1 ?
FAS-TE inh: 50*; PLCb3 inh: 1; PLC-gamma1 inh: 2; H9c2 protect: 3; FAS-TE inh conf: 47*

What do the screens show for `CCOC(=O)[C@]12CCCC=C1N(Cc1ccc(OC)cc1)C(=O)[C@@H]2CC(=O)N1CCCCC1`?
PLCb3 inh: 0; PLC-gamma1 inh: 0

What do the screens show for `O=C(Cn1c(=O)c2c(ncn2Cc2ccccc2)n(Cc2ccccc2)c1=O)N1CCc2ccccc21`?
FAS-TE inh: 66*; PLCb3 inh: -5; PLC-gamma1 inh: 2; H9c2 protect: 2; FAS-TE inh conf: 22

Results for N#Cc1cc2sc3nnc(-c4ccncc4)n3c2cc1C#N ?
FAS-TE inh: 75*; PLCb3 inh: 0; PLC-gamma1 inh: -2; H9c2 protect: 6; FAS-TE inh conf: 53*

How did COC(=O)C1(C)NC(c2ccc(O)cc2)C2C(=O)N(c3ccccc3)C(=O)C21 (stereo unspecified) do in these assays?
FAS-TE inh: -3; PLCb3 inh: -6; PLC-gamma1 inh: -2; H9c2 protect: 2

How did C[C@H]1CN([C@@H](C)CO)C(=O)c2cc(NC(=O)Nc3cccc4ccccc34)ccc2O[C@@H]1CN(C)Cc1ccc(-c2ccccc2)cc1 do in these assays?
FAS-TE inh: 60*; PLCb3 inh: -31; PLC-gamma1 inh: -22; H9c2 protect: -11; FAS-TE inh conf: 16

What do the screens show for `N#CC1(NC(=O)COC(=O)c2cc([N+](=O)[O-])ccc2N2CCCC2)CCCCC1`?
FAS-TE inh: 66*; PLCb3 inh: -5; PLC-gamma1 inh: 4; H9c2 protect: 1; FAS-TE inh conf: 75*

Results for CCOC1=C2CN(S(=O)(=O)c3ccc(C)cc3)[C@H](c3cccc(Cl)c3)C[C@H]2[C@H]2C(=O)N(c3ccccc3)C(=O)[C@H]2C1 ?
FAS-TE inh: 81*; PLCb3 inh: 1; PLC-gamma1 inh: -1; H9c2 protect: -2; FAS-TE inh conf: 19

What do the screens show for `COc1ccccc1N1CCN(c2ccc3c(c2)S(=O)(=O)c2cccc(C(=O)NCc4cccc(F)c4)c2C3=O)CC1`?
FAS-TE inh: 64*; PLCb3 inh: -5; PLC-gamma1 inh: -2; H9c2 protect: 38; FAS-TE inh conf: 27

Results for COC(=O)C1=C(C(=O)OC)[C@@H]2N(C)c3ccc(OC)cc3[C@@]23C[C@@H](C(=O)OC)N(S(=O)(=O)c2ccc([N+](=O)[O-])cc2)C3=N1 ?
FAS-TE inh: 66*; PLCb3 inh: 0; PLC-gamma1 inh: 1; H9c2 protect: 13; FAS-TE inh conf: 27

Results for Cc1ccc(S(=O)(=O)c2cc3c(=O)n4ccccc4nc3n(C)c2=N)cc1C ?
FAS-TE inh: 42; PLCb3 inh: -24; PLC-gamma1 inh: -14; H9c2 protect: -2

How did O=C(Oc1ccc(N(Cc2cccs2)C2=NS(=O)(=O)c3ccccc32)cc1)c1ccccc1 do in these assays?
FAS-TE inh: 60*; PLCb3 inh: 2; PLC-gamma1 inh: -1; H9c2 protect: -2; FAS-TE inh conf: -8

How did Cc1ccc(NC(=S)N=Nc2c(O)n(C)c3ccc(S(=O)(=O)N4CCOCC4)cc23)cc1 do in these assays?
FAS-TE inh: 59*; PLCb3 inh: 0; PLC-gamma1 inh: -1; H9c2 protect: 38; FAS-TE inh conf: 27

How did COC(=O)c1sc2nc(CSc3nc4ccc(C)cc4[nH]3)[nH]c(=O)c2c1C do in these assays?
FAS-TE inh: -16; PLCb3 inh: -7; PLC-gamma1 inh: -3; H9c2 protect: 10

Results for Cc1ccc(C(=O)NCCNc2ncc(C(F)(F)F)cc2Cl)cc1[N+](=O)[O-] ?
FAS-TE inh: 55*; PLCb3 inh: 3; PLC-gamma1 inh: 3; H9c2 protect: -5; FAS-TE inh conf: 60*

Results for COC(=O)[C@H](C(C)C)N(CCCc1cn(Cc2ccccc2)nn1)S(=O)(=O)c1ccccc1Br ?
PLCb3 inh: 4; PLC-gamma1 inh: 1

Results for O=C(CCc1nc2ccccc2c(=O)[nH]1)OCc1ccccc1F ?
FAS-TE inh: -21; PLCb3 inh: -3; PLC-gamma1 inh: -3; H9c2 protect: 25

How did Cc1cccc(N2C(=O)N3[C@H](c4ccc(Br)cc4)[C@@H]4C(=O)N(C(C)(C)C)C(=O)[C@@H]4[C@]3(Cc3ccc(Cl)cc3)C2=O)c1 do in these assays?
FAS-TE inh: 89*; PLCb3 inh: -2; PLC-gamma1 inh: -1; H9c2 protect: -6; FAS-TE inh conf: 45

Results for COC(=O)c1ccc(NC(=O)c2nc(S(=O)(=O)Cc3cccc(C)c3)ncc2Cl)cc1 ?
FAS-TE inh: 55*; PLCb3 inh: -3; PLC-gamma1 inh: 2; H9c2 protect: -15; FAS-TE inh conf: 29

What do the screens show for `CC(=O)Nc1ccc(C(=O)Nc2nc(-c3cccnc3)cs2)cc1`?
FAS-TE inh: 0; PLCb3 inh: -11; PLC-gamma1 inh: -8; H9c2 protect: 36

How did CCNC(=O)C1Cc2cc(S(=O)(=O)N3CCCC3)ccc2N1C(C)=O (stereo unspecified) do in these assays?
FAS-TE inh: -10; PLCb3 inh: -6; PLC-gamma1 inh: 3; H9c2 protect: -6

How did Cc1[nH]c2ccccc2c1/C=N/NC(=O)CNC(=O)c1cccs1 do in these assays?
FAS-TE inh: -10; PLCb3 inh: -10; PLC-gamma1 inh: 5; H9c2 protect: 5

Assay outcomes deposited in PubChem BioAssay by several laboratories.
